The list is not random: actives were taken first. Their share in the collection is about 1.8%.
RAD52 inh: RAD52 (human) annealing inhibition; inhibition, % at 18.7 µM; 360,000 tested, 0.46% active; recombinant RAD52 DNA annealing, FRET fluorescence; AID 651710;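 active = every replicate showing at least 50% inhibition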
RAD54 branch: inhibitors of human RAD54 branch migration; Q92698; RAD54 Holliday junction branch migration, FAM/BHQ fluorescence; inhibition, % at 10.4 µM; 360,000 tested, 0.14% active;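 active = mean normalized replicate activity at least 40 and at least half of replicates scoring 40 or more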;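 also: inhibitors cause a drop in the FAM fluorescence signal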
Target sequence (Q92698 whole entry, looked up): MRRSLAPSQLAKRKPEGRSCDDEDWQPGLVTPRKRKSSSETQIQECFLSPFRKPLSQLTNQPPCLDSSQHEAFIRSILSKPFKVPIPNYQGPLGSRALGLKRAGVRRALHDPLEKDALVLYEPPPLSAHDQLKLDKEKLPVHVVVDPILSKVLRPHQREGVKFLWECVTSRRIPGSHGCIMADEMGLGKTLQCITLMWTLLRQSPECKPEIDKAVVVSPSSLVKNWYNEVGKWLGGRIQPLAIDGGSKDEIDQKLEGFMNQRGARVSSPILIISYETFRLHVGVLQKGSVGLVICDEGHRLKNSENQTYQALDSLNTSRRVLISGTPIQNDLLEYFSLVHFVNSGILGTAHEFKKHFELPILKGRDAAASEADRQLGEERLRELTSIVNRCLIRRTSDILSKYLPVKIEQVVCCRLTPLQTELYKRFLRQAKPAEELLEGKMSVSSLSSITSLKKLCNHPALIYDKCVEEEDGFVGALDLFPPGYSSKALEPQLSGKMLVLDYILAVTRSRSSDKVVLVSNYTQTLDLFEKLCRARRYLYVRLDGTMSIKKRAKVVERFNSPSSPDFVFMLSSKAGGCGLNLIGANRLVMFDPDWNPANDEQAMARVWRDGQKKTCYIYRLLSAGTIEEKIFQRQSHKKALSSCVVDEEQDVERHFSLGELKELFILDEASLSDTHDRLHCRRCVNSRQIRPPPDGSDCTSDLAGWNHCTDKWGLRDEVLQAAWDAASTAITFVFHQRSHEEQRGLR
EWS-Fli inh: inhibitors of EWS/Fli oncoprotein transcriptional activity; inhibition, % at 12.6 µM; 350,000 tested, 0.67% active; A673 NR0B1-luciferase reporter, viability-normalised;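 active = mean inhibition of at least 50% after viability correction, with every replicate also passing that limit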;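 also: firefly luciferase signal divided by Alamar Blue viability fluorescence both relative to DMSO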
INS-1E GSIS act: primary screen for activators of insulin secretion dependent on glucose, INS-1E cells, GLuc reporter luminescence. INS-1E GLuc reporter insulin secretion, 2-3 h. activation, % at 16.6 µM. 370,000 tested, 0.61% active;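 active = lowest replicate activation of at least 40%, so every replicate reaches that level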
CFTR F508del cor: CFTR F508del correction in bronchial cells; CFBE cells, YFP halide quenching; stimulated with forskolin plus potentiator P3; % fluorescence drop versus neutral controls; activity (quench increase), % at 7.58 µM; 350,000 tested, 0.36% active; AID 720511;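 active = mean added fluorescence quench of at least 8% versus neutral control, with both replicates also reaching 8%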;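 also: cells transiently co-express mutant CFTR-F508del with the halide-sensitive YFP; corrector assay measuring rescue of mutant channel to the surface after 24 h compound exposure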
LGR2 antag: Drosophila LGR2 receptor signaling inhibition | HEK293 LGR2, CRE-luciferase, bursicon-stimulated, 4 h | inhibition, % at 9.99 µM | 380,000 tested, 0.35% active | AID 720647;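 active = drop in luminescence signal, shown as inhibition above about 50% in the replicate tests, limit read from the data, passing the limit was not always enough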;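 also: agonist challenge used bursicon conditioned medium at about half maximal strength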
Each line names hits and unclear results; the compound was inactive in the other large screens.

O=C(NCc1ccccc1C(F)(F)F)c1cccc2c1C(=O)c1ccc(N3CCOCC3)cc1S2(=O)=O	none
CN(CCCNC(=O)c1ccc(CS(=O)c2ccc(Br)cc2)o1)Cc1ccccc1 (stereo not drawn)	none
COc1ccccc1NC(=O)COc1cccnc1[N+](=O)[O-]	none
O=C(O)C1=C[C@@H](O)[C@@H](O)[C@H](O)C1	CFTR F508del cor 9.7 (no result: INS-1E GSIS act)
COc1cc(-c2nc(-c3cccnc3)no2)cc(OC)c1OC	none (no result: RAD52 inh, EWS-Fli inh, CFTR F508del cor)
COc1ccc(OC)c(C(=O)Cn2nnc(-c3ccc(N4CCOCC4)cc3)n2)c1	CFTR F508del cor 10
COc1cccc(C2=CC(c3ccccc3)n3nnnc3N2)c1 (stereo not drawn)	CFTR F508del cor 15.4
O=C1C=CC(=O)N1CCNc1ncc(C(F)(F)F)cc1Cl	INS-1E GSIS act 147 (no result: RAD54 branch)
COc1cc(-c2nc(-c3cccc(C)c3)no2)cc(OC)c1OC	none (no result: RAD52 inh, EWS-Fli inh, CFTR F508del cor)
COc1ccc(-n2c3c(c(=O)[nH]c2=O)C(NC(C)=O)(C(F)(F)F)C(=O)N3)cc1 (stereo not drawn)	none
O=C(CCn1nnnc1CN1CCOCC1)N1CCC(c2ccccc2F)C1 (stereo not drawn)	none
COC(=O)c1sc(NC(=O)COc2cccnc2[N+](=O)[O-])c(C(=O)OC)c1C	INS-1E GSIS act 40
O=c1cc(-c2ccc(O)c(O)c2)oc2ccc3ccccc3c12	EWS-Fli inh 62 (no result: RAD54 branch)
CCc1ccc(C(=O)COC(=O)C(Cc2ccccc2)NC(=O)c2ccc(Cl)cc2)cc1 (stereo not drawn)	none (no result: RAD52 inh, EWS-Fli inh, INS-1E GSIS act, CFTR F508del cor, LGR2 antag)
Cc1noc(C)c1S(=O)(=O)Nc1ccc2c(c1)C(=O)N([C@H](C)CO)C[C@@H](C)[C@@H](CN(C)Cc1ccc(Oc3ccccc3)cc1)O2	EWS-Fli inh 67
CC(c1ccccc1)n1c(SCC(=O)N2CC(=O)Nc3ccccc32)nc2ccccc2c1=O (stereo not drawn)	none (no result: RAD52 inh, RAD54 branch, EWS-Fli inh, CFTR F508del cor)
O=C(O)CC(c1cccc(C(F)(F)F)c1)N1CCS(=O)(=O)CC1 (stereo not drawn)	none
CNC[C@H](CC1CCCCC1)NC[C@H](Cc1ccccc1)NCCC12CC3CC(CC(C3)C1)C2	INS-1E GSIS act 649, LGR2 antag 101
O=C(CCl)N1c2ccccc2CCc2ccccc21	EWS-Fli inh 84
C[C@H](CO)N1C[C@H](C)[C@@H](CN(C)Cc2ccc(C(F)(F)F)cc2)Oc2c(NC(=O)Nc3ccc4c(c3)OCO4)cccc2C1=O	none
CCOc1ccc(Br)cc1C1=CC(=O)C[C@H](c2ccc(OC)cc2)C1	EWS-Fli inh 57.4
CCOC(=O)C1=C(COC(=O)/C=C/c2ccc(OCC)c(OC)c2)NC(=O)NC1C (stereo not drawn)	INS-1E GSIS act 90 (no result: RAD54 branch)
COc1cc(CN2CCC(n3nccc3NC(=O)C3CCOC3)CC2)ccc1F (stereo not drawn)	INS-1E GSIS act 45 (no result: EWS-Fli inh)
COc1ccc2c(CC(=O)Nc3nccs3)coc2c1	none
O=S(=O)(c1cccs1)N1CCCCN2[C@H](CO)[C@H](c3ccc(C4=CCCCC4)cc3)[C@H]2C1	RAD52 inh 57 (no result: INS-1E GSIS act, LGR2 antag)
O=C(NC1CCCCC1)N1CCN(C2CCCCC2)CC1	none
C/C=C/c1ccc([C@H]2[C@@H](CNC(=O)CC)N(C(=O)COC)[C@H]2CO)cc1	CFTR F508del cor 14.4
COc1ccccc1NC(=O)c1sc2ncn(CC(=O)N3CCC(C)CC3)c(=O)c2c1C	none (no result: EWS-Fli inh)
O=C(c1[nH]ncc1-c1cccc(Br)c1)C1CO1 (stereo not drawn)	CFTR F508del cor 10.9 (no result: RAD54 branch)
CCCC#Cc1ccc2c(c1)O[C@@H](CN(C)C(=O)c1cnccn1)[C@@H](C)CN([C@@H](C)CO)S2(=O)=O	EWS-Fli inh 54
CC(C)Oc1cccc(C(=O)C2CCCN(C(=O)CCc3cnn(C)c3)C2)c1 (stereo not drawn)	INS-1E GSIS act 54.7 (no result: EWS-Fli inh)
CCOc1ccc2nc(NC(=O)c3c([N+](=O)[O-])cnn3CC)sc2c1	none (no result: RAD52 inh, EWS-Fli inh, CFTR F508del cor)
CCn1c(=O)[nH]c(=O)c2c(N)c(C(=O)c3cc(F)ccc3F)sc21	INS-1E GSIS act 55
COc1ccc(NC(=O)N(C)C[C@H]2OCCCC[C@H](C)Oc3ccc(NS(=O)(=O)c4c(C)noc4C)cc3C(=O)N([C@@H](C)CO)C[C@@H]2C)cc1	none (no result: RAD52 inh)
COC(=O)c1cc2c(c3c4cc(OC)ccc4n(S(=O)(=O)c4ccccc4)c13)C(=O)N(Cc1ccc(C(F)(F)F)cc1)C2	none (no result: RAD54 branch)
CCOc1cc(N2CCOCC2)c(OCC)cc1NC(=O)COC(=O)c1cc2ccccc2cc1O	INS-1E GSIS act 141 (no result: RAD52 inh, EWS-Fli inh, CFTR F508del cor)
COc1ccc(/C=C2\COc3ccccc3C2=O)cc1OC	none (no result: RAD52 inh, RAD54 branch, EWS-Fli inh, CFTR F508del cor)
O=C(c1ccc(F)cc1)N1C[C@@H]2N[C@H](C1)C2c1ccc(-c2ccc(F)cc2)cc1 (stereo partly drawn)	RAD52 inh 50 (no result: RAD54 branch)
CC(C)C(=O)Nc1ccc(-c2nc3cccnc3o2)cc1	none (no result: RAD52 inh, EWS-Fli inh, CFTR F508del cor, LGR2 antag)
CCOC(=O)CCc1ccc(NC(=O)/C=C/c2ccc([N+](=O)[O-])o2)cc1	EWS-Fli inh 51 (no result: RAD54 branch)
CN1CCCC1CCNC1C2CC3CC(C2)CC1C3 (stereo not drawn)	INS-1E GSIS act 46.4 (no result: RAD52 inh, EWS-Fli inh, CFTR F508del cor, LGR2 antag)
COc1c(F)cccc1C1=CC(=O)C[C@H](c2ccc3c(c2)OCO3)C1	none
Clc1ccc(OCCN2CCCCC2)cc1Cl	none (no result: RAD52 inh, EWS-Fli inh, CFTR F508del cor)
c1ccc(-c2cnc(-c3ccccn3)nn2)cc1	none
COc1cccc(NC(=O)C2(C)CCCN2C(=O)C(C)C)c1OC (stereo not drawn)	none (no result: INS-1E GSIS act, LGR2 antag)
CC(=O)c1ccc(Nc2c3c(nc4ccccc24)CCCC3)cc1	EWS-Fli inh 71.1 (no result: RAD54 branch)
CC(=O)O[C@H]1CC[C@@]2(C)C(=CC[C@H]3[C@@H]4CC[C@H](C5(C)OCCO5)[C@@]4(C)CC[C@@H]32)C1	none (no result: RAD52 inh, EWS-Fli inh, INS-1E GSIS act, CFTR F508del cor, LGR2 antag)
C[C@@H]1CN([C@@H](C)CO)C(=O)c2cccc(NC(=O)C3CCCCC3)c2O[C@H]1CN(C)C(=O)Nc1ccc(C(F)(F)F)cc1	none
O=C(CCl)N(Cc1ccccc1)c1ccccc1	EWS-Fli inh 73.3 (no result: RAD54 branch)
COc1cc(C(=O)N/N=C(\c2ccccc2)c2ccccn2)cc(OC)c1OC	CFTR F508del cor 12 (no result: RAD54 branch)
O=C(Nc1ccc(-c2csc(Nc3ccccc3)n2)cc1)c1ccccc1	none
Cn1c2ccccc2c(=O)c2cc(C#CC3(O)CCCCC3)ccc21	EWS-Fli inh 68, LGR2 antag 82

Screening results deposited in PubChem by Broad Institute.
